Bioassay records deposited in PubChem BioAssay by The Scripps Research Institute Molecular Screening Center.
Rows were chosen to be rich in hits. Some 3.5% of all compounds tested hit in one or more screens of this group.
FBW7 act: human FBW7 E3 ligase activation, primary screen; actives 0.13% (n = 650,000); Q969H0; AID 1259310; AlphaScreen FBW7–phospho-cyclin E peptide binding, activator screen; normalized activity (activation), % at 26.1 µM; in the data active = normalized activity above about 1.9%;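 note: purified mutant Fbw7 with reduced substrate affinity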
TEAD-YAP block: TEAD-YAP interaction inhibition; actives 1.4% (n = 640,000); inhibition, % at 9.12 µM; HEK-TIYL cells, TEAD-Gal4/YAP UAS-luciferase luminescence; AID 1259422; in the data active = inhibition above about 32%
GPR151 activ: human GPR151 activation; Q8TDV0; PathHunter beta-arrestin GPR151 cells, luminescence; activation, % at 11.2 µM; actives 1% (n = 650,000); AID 1508602; in the data active = activation above about 4.9%
Target sequence (Q8TDV0 whole entry, looked up): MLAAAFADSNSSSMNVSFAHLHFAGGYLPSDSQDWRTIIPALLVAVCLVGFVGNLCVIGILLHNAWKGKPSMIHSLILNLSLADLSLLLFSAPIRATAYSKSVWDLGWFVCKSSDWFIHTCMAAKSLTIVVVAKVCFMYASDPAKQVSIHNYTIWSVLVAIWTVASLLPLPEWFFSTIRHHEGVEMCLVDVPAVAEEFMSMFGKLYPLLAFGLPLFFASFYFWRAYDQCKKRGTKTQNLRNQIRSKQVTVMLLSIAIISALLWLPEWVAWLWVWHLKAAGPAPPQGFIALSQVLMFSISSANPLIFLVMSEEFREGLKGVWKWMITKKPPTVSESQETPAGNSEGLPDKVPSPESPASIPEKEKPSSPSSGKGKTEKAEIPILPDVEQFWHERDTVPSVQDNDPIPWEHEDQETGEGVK
MITF inh: blocks human microphthalmia-associated transcription factor; O75030; AlphaScreen MITF homodimerization, bead proximity signal; inhibition, % at 2.6 µM; actives 0.91% (n = 650,000); in the data active = inhibition above about 50%
GPR151 conf act: confirmation of human GPR151 activators. shares compounds with GPR151 activ. GPR151 PathHunter beta-arrestin cells, luminescence, 90 min; % of EA-reagent control over plate median. activation, % at 11.2 µM. 6,700 tested, under 10 active;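 active = mean percent activation across replicates above the confirmation screen cutoff of 4.91%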
GPR119 counter: GPR119 activation, counter-screen for GPR151 activators | shares compounds with GPR151 activ | GPR119 PathHunter beta-arrestin cells, luminescence, 90 min; 0 = compound-well median, 100 = enzyme-acceptor control | activation, % at 11.2 µM | actives 0.3% (n = 6,700);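 active = mean percent activation in the counterscreen above 29.09%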;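 note: counterscreen on off-target GPR119 to flag nonselective hits from the GPR151 activator screen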
Hits are given with their value; 0 = inactive; - = no result shown.

SMILES	FBW7 act	TEAD-YAP block	GPR151 activ	MITF inh	GPR151 conf act	GPR119 counter
COc1ccc2c(c1)OC(C)CN(CCC(=O)NCc1cccc(-n3cccn3)c1)C2 (centres undefined)	0	0	0	0	-	-
CCOC(=O)C1(CC2CC2)CCN(S(=O)(=O)c2cc(C)sc2C)CC1	0	0	6.3	0	0	0
O=C(N/N=C/c1c[nH]c2ccccc12)c1cc(-c2ccccc2)n[nH]1	0	0	0	0	-	-
CCCc1cc(=O)[nH]c(SCC(=O)NCc2ccco2)n1	0	0	0	0	-	-
Cc1cc(C(=O)N(Cc2ccco2)c2nc3c(Cl)cccc3s2)on1	0	0	0	0	-	-
COc1ccc(-c2nc(SCC(=O)O)c3c(=O)n(C)c(=O)n(C)c3n2)cc1	0	0	0	0	-	-
Cc1ncc([N+](=O)[O-])n1Cc1ccc(F)cc1	0	0	0	0	-	-
CC(C)n1cnc2c(NCCO)nc(-c3ccc(C(N)=O)cc3)nc21	0	0	0	0	-	-
C=CCn1cnc2c(nnn2-c2cc(C)cc(C)c2)c1=O	0	0	9.4	0	0	0
Cc1ccccc1Cc1c(C)nc2nc(SCC(=O)NC(C)(C)C)nn2c1C	0	0	16	0	0	0
CC(=O)Nc1ccc(C(=O)NCCNC(=O)Cc2ccc(F)cc2)cc1	0	0	5.5	0	0	0
COc1cc(OC)c(C(=O)OCC#N)cc1OC	0	0	5.7	0	0	0
COc1cccc(C(=O)NCCCc2ccc(N(C)C)cc2)c1OC	0	0	5.3	0	0	0
COc1ccc2ccccc2c1CN1CCN(CC(C)(C)C)C(CCO)C1 (centres undefined)	0	0	7.7	0	0	0
Cc1nc(-c2ccc(NC(=O)c3ccc(C)c(C)c3)cc2)cs1	0	0	0	0	-	-
OCCCc1nc2ccccc2n1CC1CC1(Cl)Cl (centres undefined)	0	0	0	0	-	-
O=C1N[C@H](CO)C(=O)N2CCN(C(=O)c3ccccc3)C[C@H]12	0	0	0	0	-	-
Fc1ccccc1OCCN1CCOCC1	0	0	0	0	-	-
CCOc1ccc(/C=C2\SC(=S)N(CC(=O)Nc3ccc(O)cc3)C2=O)cc1	0	0	5.7	0	0	0
O=c1[nH]c2sc3c(c2c(=O)n1-c1ccc(Cl)cc1)CCCC3	0	0	0	0	-	-
COc1ccc(-c2cccc(C(=O)NCCN(C(C)C)C(C)C)n2)cc1	0	0	8.8	0	0	0
CCOC(=O)c1nccn1Cc1ccccc1Cl	0	0	9.4	0	0	0
Cc1cccc(N2N=C(c3ccccc3)CC2=O)c1C	0	0	8.8	0	0	0
O=[N+]([O-])c1cccc(C2N3CCc4ccccc4C3CN2S(=O)(=O)c2ccccc2)c1 (centres undefined)	0	0	0	0	-	-
CN(C)c1cccc(Nc2nc(NCCO)c3ncn(-c4ccsc4)c3n2)c1	0	0	0	0	-	-
SMILES	FBW7 act	TEAD-YAP block	GPR151 activ	MITF inh	GPR151 conf act	GPR119 counter
Cc1cc(NC(=O)c2cccs2)cc(C)c1OCC(=O)N1CCOCC1	0	0	5.2	0	0	0
COc1ccc(NC(=O)CNC(=O)c2ccccc2)cc1	0	0	0	0	-	-
CCc1nnc(NC(=O)c2sc3nc4c(cc3c2N)CCC4)s1	0	0	0	0	-	-
Cc1cccc(Cl)c1OCCOCCNC(C)(C)C	0	0	0	0	-	-
O=C(N/N=C/c1c(O)ccc2ccccc12)C(=O)Nc1cc(Cl)ccc1Cl	0	0	0	0	-	-
O=C(NCc1cccnc1)c1cccc(Nc2ccc3ncccc3c2)n1	0	0	5.3	0	0	0
Cc1ccc(Oc2cccc(NC(=O)c3cccc4ccccc34)c2)nn1	0	0	5.6	0	0	0
O=C(Nc1ccc(O)cc1)c1cccc(N2C(=O)c3cccc([N+](=O)[O-])c3C2=O)c1	0	0	0	0	-	-
CCOc1ccc(NC(=O)CN2C(=O)C(CC)SC(CC)C2=O)cc1 (centres undefined)	0	0	5.1	0	0	0
COc1ccc(-n2c(=O)c3ccccc3n(CC(=O)NCCc3ccccc3)c2=O)cc1	0	0	0	0	-	-
CCOc1ccc(C2C=C(c3ccc(F)cc3)Nc3nnnn32)cc1 (centres undefined)	0	0	0	0	-	-
CCn1c(SCc2cccc([N+](=O)[O-])c2)nc2c(c1=O)SCC2	0	0	0	0	-	-
Cc1ccc(N2CC(NC(=O)NCc3ccco3)CC2=O)cc1C (centres undefined)	0	0	5.8	0	0	0
COc1ccccc1CNS(=O)(=O)c1ccc2c(c1)oc(=O)n2C	0	0	5.9	0	0	0
CC(C)(C)c1ccc(C(=O)NCc2n[nH]c(=S)n2-c2ccccc2)cc1	0	0	0	0	-	-
COc1ccc(C(=O)Oc2c(Cl)cc(/C=C3\SC(N)=NC3=O)cc2OC)cc1	0	0	8.2	0	0	0
COc1cccc(S(=O)(=O)N2CCC(c3nc(-c4cccnc4)no3)CC2)c1	0	0	7.4	0	0	0
CC(Oc1cccc(Cl)c1)C(=O)Nc1nccs1 (centres undefined)	0	0	6.0	0	0	0
CCOc1ccc(S(=O)(=O)Nc2ccc3oc(C)c(C(=O)OC)c3c2)cc1	0	63	8.9	0	0	0
CC1CCCCC1NC(=O)Cn1c(=O)oc2ccccc21 (centres undefined)	0	0	0	0	-	-
CC(C)c1ccc(/C=N/Nc2nncc(=O)[nH]2)cc1	0	0	5.6	0	0	0
COC(=O)[C@@H]1CCCN1Cc1ccc2c(c1)CN(Cc1c[nH]c3ccccc13)CCO2	0	0	6.9	0	0	0
Nc1ncnc(Nc2ccc(S(=O)(=O)Nc3ncccn3)cc2)c1[N+](=O)[O-]	0	0	4.9	0	0	0
FC(F)(F)c1cc2[nH]c(C3COc4ccccc4O3)nc2cc1-c1ccncc1 (centres undefined)	0	0	8.0	0	0	0
O=C(CSc1cn(CC(=O)N2CCOCC2)c2ccccc12)NC1CCCC1	0	0	5.4	0	0	0
CCC1CC(CNC(=O)OCCN(CC)CC)C1(C)C (centres undefined)	0	0	0	0	-	-
COCCNC(=O)c1ccc(CN2CCC(Cc3ccccc3)CC2)cc1	0	0	5.0	0	0	0
CC(C)CN1CCN(Cc2ccc3cccc(F)c3n2)CC1CCO (centres undefined)	0	0	0	0	-	-
COc1cccc(CN2CCNC(=O)C2CC(=O)N(C)CCN2CCOCC2)c1OC (centres undefined)	0	0	0	0	-	-
CCc1cccc(C)c1NC(=O)Cn1cnc2c(cnn2-c2ccc(OC)cc2)c1=O	0	0	6.9	0	0	0
